The source of these data is PubChem BioAssay (NCI).

The panel holds about 83,000 compounds, 20% with a hit somewhere; the sample as a whole holds those more often.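 Compound tested at a single concentration for 48 hours in 96-well plates; a percent growth value below 10 was scored as active.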 Active and inactive are the calls of the source.

This assay has as its system HL-60(TB) leukemia. The assay is described as follows: NCI-60 one-dose screen, 48 h (100 = growth as untreated, 0 = no growth, -100 = all killed). To be noted: 10 µM unless noted.
`O=C(O)CC1=CCCCC1`: the growth was 95.5% (inactive).
For `CC(C)c1ncc(CO)n1Cc1c(Cl)cccc1Cl` the value was 98.7% (inactive); for `COc1ccc(Oc2c(I)cc(CC(NC(C)=O)C(=O)O)cc2I)cc1` (configuration not stated), 86.3% (inactive).
Take `COc1cccc2nc(Nc3cccc(NC(=O)c4ccc(N5CCN(C)CC5)c(C(F)(F)F)c4)c3)ccc12`: the growth is 37.6% (inactive).
As for `O=C1/C(=C\c2ccc(Br)cc2)CN(C(=O)c2ccccc2F)C/C1=C\c1ccc(Br)cc1`, the growth was 33.6% (inactive).
The figure for `Cc1c(/C=C/[N+](=O)[O-])ccc2c1[nH]c1ccccc12` is 67.3% (inactive); for `O=C(/C=C/c1cccc([N+](=O)[O-])c1)c1ccc(Nc2nc(N3CCCCC3)nc(N3CCCCC3)n2)cc1` it is 79.4% (inactive); for `Cc1ccc(-c2cc3nc(-c4ccccc4)nc(C(Cl)Cl)n3n2)cc1` it is 12.6% (inactive).
For `N=C(N)c1ccc(-c2ccc(-c3ccc(Cl)cc3Cl)s2)nc1` the value was -35.7% (active); for `C(=Nc1ccc(-c2ccc(N=Cc3ccccc3)cc2)cc1)c1ccccc1`, 107% (inactive).
For `S=c1nn[nH]c2ccccc12` the value was 105% (inactive).
On to `CCNC(=O)Oc1ccc(/C(=C(\C)c2ccccc2)c2ccc(OCCCN(C)C)cc2)cc1`, for which the growth is 53.2% (inactive).
The figure for `COc1ccc(N=C2C(=Nc3ccc(OC)cc3)N(c3ccc(N(C)C)cc3)C(=S)N2c2ccc(OC)cc2)cc1` is 24.6% (inactive); for `COc1ccc(C(=O)C(CN(C)C)CN(C)C)cc1` it is 3.54% (active); for `C/C(=N\OC(=O)Nc1cccc(Cl)c1)c1ccccc1` it is 110% (inactive).
With `[2H]C([2H])([2H])Oc1cccc(/C=C/C(=O)/C=C(/C=C/c2cccc(OC([2H])([2H])[2H])c2OC([2H])([2H])[2H])OB(F)F)c1OC([2H])([2H])[2H]`, the growth was 60% (inactive).
Regarding `CCCN(CCC)CCCNC(=O)c1cc2c(-c3ccc(OC)c(OC)c3)nn(C)c2s1`, the growth is -13.4% (active).
`O=C(O)CCCC(=O)O`: the growth was 99% (inactive).
On to `Cc1cccc2nc3c(n12)C(=O)C(=O)c1ccccc1-3`, for which the growth is 77.4% (inactive).
For `NC(=O)c1c(NC(=O)c2cccs2)sc2c1CCC(=O)C2` the value was 2.73% (active); for `CC(=O)[C@@H]1CC[C@]2(C(=O)O)CC[C@]3(C)[C@H](CC[C@@H]4[C@@]5(C)Cc6c([nH]c7ccccc67)C(C)(C)[C@@H]5CC[C@]43C)[C@@H]12`, 53.4% (inactive).
For `N#Cc1c(Nc2ccc(F)cc2)n[nH]c1-c1cccs1` the value was 95.3% (inactive); for `COC(=O)[C@H](CSC)N(C)C(=O)[C@@H]1CSSC[C@@H](NC(=O)c2nc3ccccc3cc2O)C(=O)NCC(=O)N1C`, 0.567% (active); for `CCn1cc(C(=O)O)c(=O)c2cc(F)c(N3CCN(S(=O)(=O)c4c(C)cc(C)cc4C)CC3)cc21`, 73% (inactive).
For `N#Cc1c(-c2ccc(C(F)(F)F)cc2)c(F)c(NCCC2CCC(O)C2)n2c1nc1ccccc12` (configuration not stated) the value was 25.1% (inactive).
Turning to `CN1C(=O)[C@H]2c3c1cccc3[C@@]13NC(=O)O[C@H]1[C@H](CCC3(C)C)C2(C)C`, the growth is 97.9% (inactive).
Turning to `O=C1CC[C@@H](C(=O)N[C@H]2CSSC[C@@H](C(=O)NCCc3ccccc3)NC(=O)[C@H](Cc3ccccc3)NC(=O)[C@@H]3CCCN3C(=O)[C@@H]3CCCN3C2=O)N1`, the growth was 76.3% (inactive).
